Experimental data: PubChem BioAssay AID463173 (ICCB-Longwood Screening Facility, Harvard Medical School, 2010)
In all, about 52,000 compounds went through this assay and about 4,300 (8.3%) were called active. The sample holds actives, similar compounds and a random draw of the others, so the mix is not that of the screen. Unmarked numbers belong to inactive results. Rule as the data show it: active = survival mostly below about 52% (no sharp cut-off); inactive = mostly above about 56%.

These molecules were tested on DeltatarO mutant (assay: S. aureus survival, RN4220 and DeltatarO strains – OD600, teichoic acid synthesis inhibitors, primary screen (AID 463173)). Conditions: S. aureus RN4220 wild type/DeltatarO growth, OD600, 18 h, stronger effect = lower value, screened at 18.75 µg/mL (by protocol).

Row | Compound | survival
1 | O=C(CN1C(=O)COc2ccc(S(=O)(=O)N3CCOCC3)cc21)N1CCN(c2cccc(C(F)(F)F)c2)CC1 | 93%
2 | CN1CCN(Cc2nnnn2CC2CCCO2)CC1 (stereo unspecified) | 95%
3 | COc1ccc(CCNC(=O)c2c(C)oc3nc(C)nc(N4CCOCC4)c23)cc1OC | 102%
4 | Cc1ccc(NC(=O)/C=C/c2ccc(C)o2)c(C)c1 | 46%
5 | COc1ccc(-c2cc(-c3ccc(F)cc3)nc3c2COc2ccc(F)cc2-3)cc1 | 65%
6 | CCOc1ccc(NC(=O)Cn2c(=O)n(Cc3nc(-c4ccccc4)no3)c(=O)c3cc4c(cc32)OCO4)cc1 | 89%
7 | CCOC(=O)c1c(-c2ccccc2)oc2ccc(NS(=O)(=O)c3ccc(C(C)C)cc3)cc12 | 70%
8 | Cc1ccc(S(=O)(=O)C2(C(=O)Nc3ccc(Cl)c(C(F)(F)F)c3)CC2)cc1 | 26%
9 | CCc1nnc2c(Nc3cccc(C(C)=O)c3)nc3ccccc3n12 | 92%
10 | COc1ccc(CCNC(=O)CCn2c(=O)c3ccccc3n(Cc3ccc(Cl)cc3)c2=O)cc1OC | 119%
11 | CCc1ccc(NC(=O)CSc2nnc(-c3nonc3NC(C)=O)n2-c2ccccc2)cc1 | 43% (active)
12 | Nc1ccc(Oc2ccc(C(=O)O)c(C(=O)O)c2)cc1 | 98%
13 | CC(=O)c1cccc(NC(=O)c2ccc(-n3c(C)nnc3C)cc2)c1 | 70%
14 | COc1cc(Cl)c(C)cc1NS(=O)(=O)c1c(C)nc2sccn2c1=O | 64% (active)
15 | COc1cc(NC(=O)c2c(C)nn(-c3ccc(F)cc3)c2-n2cccc2)cc(OC)c1 | 78%
16 | CCc1ccccc1N(CC)C(=O)c1c(C)oc2ncnc(N3CCOCC3)c12 | 96%
17 | Cc1ccc(Cn2c(SCC(=O)C(C)(C)C)nc3ccsc3c2=O)cc1 | 77%
18 | Cc1ccc(CN2CCCn3nc(C(=O)NCc4ccc(N(C)C)cc4)cc3C2=O)cc1 | 80%
19 | CCOC(=O)N1CCC(NC(=O)c2cnn(-c3ccc(F)cc3F)c2C2CCN(C(=O)OC(C)(C)C)CC2)CC1 | 71%
20 | COC(=O)c1c(NC(=O)c2nc(SCc3ccc(F)cc3)ncc2Cl)sc2c1CCCC2 | 47%
21 | CCOc1ccc(NC(=O)c2c(NC(=O)c3ccncc3)sc3c2CCC(C(C)(C)C)C3)cc1 (stereo unspecified) | 113%
22 | O=C(CC1SC(=NC2CCCCC2)NC1=O)Nc1ccccc1 (stereo unspecified) | 89%
23 | CCOc1ccc(S(=O)(=O)N2CCN(Cc3nc4ccc(C)cc4o3)CC2)cc1 | 73%

Row | Compound | survival
24 | CC(Oc1ccc(Br)cc1)C(=O)N(Cc1nc(-c2ccccc2)no1)C(C)C (stereo unspecified) | 97%
25 | COc1cccc(C(C(=O)NCc2ccco2)N(C(=O)Cn2nnc3ccccc32)C2CC2)c1OC (stereo unspecified) | 107%
26 | O=C(c1ccco1)N1CCN(c2c3c(nc4cc(-c5cccc(F)c5)nn24)CCCC3)CC1 | 70%
27 | Cc1cccc(NC(=O)c2cc3c(=O)n(Cc4cccnc4)ccc3nc2C)c1 | 0% (active)
28 | COc1cccc(CNC(=O)c2ccc3oc(=O)n(Cc4ccccc4)c3c2)c1 | -1% (active)
29 | COc1ccc(NC(=O)c2c(NCc3sccc3C)sc3c2CCCCC3)c(OC)c1 | 85%
30 | COc1cc(-c2cc3n(C)c(C)c(CCC(=O)O)c(=O)n3n2)cc(OC)c1OC | 94%
31 | O=C(NCc1ccc(F)cc1)c1cc2n(n1)CCCN(Cc1ccc(F)cc1)C2=O | 64%
32 | O=C(Nc1nc(-c2ccc(Br)cc2)ns1)c1ccc(F)cc1 | 52%
33 | Cc1cc(Nc2ccccc2O)nc(C)n1 | 67%
34 | COCCN(Cc1ccc(C)c(Br)c1)S(=O)(=O)c1ccc2[nH]c(=O)ccc2c1 | 20% (active)
35 | COc1cc(SC)ccc1C(=O)N1CCn2c3c(c4cc(C)ccc42)CCCC31 (stereo unspecified) | 70%
36 | CCC(C)NC(=O)c1c(C)oc2ncn(CC(C)C)c(=O)c12 (stereo unspecified) | 79%
37 | Cc1oc(C(=O)O)cc1CN1CCCC1 | 100%
38 | CCc1cccc(-n2c(=O)c3cccnc3n2CC(=O)Nc2ccc(OC)c(Cl)c2)c1 | 104%
39 | COc1cccc(CNC(=O)CCC(=O)N2CC(C)Sc3ccccc32)c1 (stereo unspecified) | 51% (active)
40 | Cc1cc(Cl)ccc1NC(=O)CN(c1ccccc1Br)S(C)(=O)=O | 55%
41 | CCC(C)NC(=O)c1cn(CC)c2ccc(S(=O)(=O)N3CCCCC3)cc2c1=O (stereo unspecified) | 84%
42 | CCc1nn(C(C)C(=O)N2CCN(c3cccc(C(F)(F)F)c3)CC2)c(=O)c2cc3occc3n12 (stereo unspecified) | 73%
43 | CCOC(=O)c1cc2c(=O)n3ccccc3nc2n(CC2CCCO2)c1=NC(=O)c1ccc(OCC)cc1 (stereo unspecified) | 51%
44 | Clc1ccc(CCNC(c2nnc(-c3ccccc3)o2)c2ccccc2Cl)cc1 (stereo unspecified) | -3% (active)
45 | Cc1ccc2ncc(C(=O)N3CCN(c4ccccc4F)CC3)c(=O)n2c1 | 102%
46 | Cc1ccc(-n2nnnc2CNC(=O)c2cc(C(F)(F)F)cc(C(F)(F)F)c2)cc1C | 0% (active)
